Some test systems named below: NCI-H23 lung; NCI-H226 lung; NCI-H322M lung; HOP-62 NSCLC; NCI-H460 lung; HOP-92 NSCLC; NCI-H522 lung; A549/ATCC NSCLC; 786-0 renal; COLO 205 colon; DU-145 prostate; K-562 leukemia; MALME-3M melanoma; MDA-MB-231 breast; SF-268 CNS; SF-295 CNS; SF-539 CNS; UACC-257 melanoma; M14 melanoma; RXF 393 renal.
Experiment in all cases: NCI-60 one-dose screen, 48 h (100 = growth as untreated, 0 = no growth, -100 = all killed)
Conditions in all cases: 10 µM unless noted

Structures are written as SMILES. The panel holds about 83,000 compounds, 20% with a hit somewhere; the sample as a whole holds those more often.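 Results are percent growth after 48 hours of single-concentration exposure. 100 means growth as in untreated cells, lower positive values show inhibition; negative values down to -100 show cell death.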 A number with no mark means an inactive call. The source made the active and inactive calls. The calls were made as follows: active = growth percent below 10; inactive = the rest.

As for `COc1ccc(C(=O)c2cc3c(N)c(C(=O)Nc4ccc(Br)cc4)sc3nc2C)cc1`, the growth in the assay on NCI-H23 lung was 82.7%; with NCI-H226 lung, 38.5%; with NCI-H322M lung, 78.9%; in the assay with HOP-62 NSCLC it was 21.2%; in the assay on NCI-H460 lung, 50%; in the assay on HOP-92 NSCLC, 66.1%. The growth with NCI-H522 lung was 39.6%; in the assay with A549/ATCC NSCLC it was 79.5%; in the assay on 786-0 renal, 58.2%; in the assay on COLO 205 colon, 85.9%; in the assay on DU-145 prostate, 79.5%; with K-562 leukemia, 71.5%. The growth in the assay on MALME-3M melanoma is 54.3%; with MDA-MB-231 breast it was 66%; in the assay on SF-268 CNS it was 50.2%; with SF-295 CNS it was 86.6%; with SF-539 CNS, 66.2%; in the assay on UACC-257 melanoma, 79.8%. For the same compound, the growth in the assay with M14 melanoma is 74.1%.

Take `CCOC(=O)Oc1c(OC)cc(C(=O)O[C@@H]2C[C@@H]3CN4CCc5c([nH]c6cc(OC)ccc56)[C@H]4C[C@@H]3[C@H](C(=O)OC)[C@H]2OC)cc1OC`: the growth was 74.9% with NCI-H23 lung; 102% with NCI-H226 lung; 102% in the assay on NCI-H322M lung; 97.9% with HOP-62 NSCLC; 40.9% with NCI-H460 lung; 19% in the assay with HOP-92 NSCLC. In addition, the growth is 73.8% in the assay on NCI-H522 lung; 41.8% in the assay with A549/ATCC NSCLC; 78.7% in the assay on 786-0 renal; 88.9% in the assay with COLO 205 colon; 81.5% with DU-145 prostate; 58.9% with MALME-3M melanoma. In addition, the growth in the assay on MDA-MB-231 breast was 43.2%; in the assay on RXF 393 renal, 89.8%; with SF-268 CNS, 75.2%; in the assay with SF-295 CNS it was 74.3%; in the assay with SF-539 CNS, 79.9%; with UACC-257 melanoma, 94%. For the same compound, in the assay with M14 melanoma, the growth was 72.1%.

As for `Cc1cc2nc(-c3ccccc3)c(-c3ccccc3)nc2cc1C`, the growth is 98.2% with NCI-H23 lung; 94.9% in the assay on NCI-H226 lung; 112% in the assay with NCI-H322M lung; 111% in the assay with HOP-62 NSCLC; 102% in the assay with NCI-H460 lung; 89.6% in the assay on HOP-92 NSCLC. The growth was 94.9% with NCI-H522 lung; 97.9% in the assay with A549/ATCC NSCLC; 95.4% in the assay on 786-0 renal; 119% in the assay on COLO 205 colon; 112% in the assay with DU-145 prostate; 113% in the assay on MALME-3M melanoma. In addition, the growth with MDA-MB-231 breast is 94.5%; in the assay on RXF 393 renal it was 111%; with SF-268 CNS, 116%; in the assay with SF-295 CNS, 90%; in the assay on SF-539 CNS, 109%; in the assay on UACC-257 melanoma, 117%. In the assay on M14 melanoma, the growth is 113%.

With `Cc1ccc2[nH]c(=O)cc(-n3nncc3COc3ccc(C=O)cc3)c2c1`, the growth in the assay on NCI-H23 lung is 103%; in the assay on NCI-H226 lung it was 90.3%; in the assay with NCI-H322M lung, 103%; in the assay with HOP-62 NSCLC, 101%; in the assay with NCI-H460 lung, 106%; in the assay on HOP-92 NSCLC, 95.6%. Further, the growth in the assay with NCI-H522 lung was 89.7%; in the assay with A549/ATCC NSCLC, 103%; in the assay on 786-0 renal it was 102%; with COLO 205 colon, 128%; with DU-145 prostate, 105%; in the assay with MALME-3M melanoma it was 100%. Besides, the growth in the assay on MDA-MB-231 breast is 101%; in the assay with SF-268 CNS it was 102%; in the assay with SF-295 CNS, 104%; with SF-539 CNS it was 99.4%; in the assay on UACC-257 melanoma it was 116%; in the assay on M14 melanoma, 103%.

As to `Cc1cc(NC(=O)c2cnc(N3CCN(CCOCCOCCOCCOCCC(=O)N[C@H](C(=O)N4C[C@H](O)C[C@H]4C(=O)N[C@@H](C)c4ccc(-c5scnc5C)cc4)C(C)(C)C)CC3)cn2)c2ncccc2c1`, the growth was 4.34% (active) with NCI-H23 lung; 1.46% (active) in the assay with NCI-H226 lung; 35.6% in the assay on NCI-H322M lung; 4.92% (active) with HOP-62 NSCLC; 7.54% (active) in the assay on NCI-H460 lung; 4.9% (active) in the assay on HOP-92 NSCLC. In addition, the growth is -15.6% (active) with NCI-H522 lung; 66.7% in the assay on A549/ATCC NSCLC; 29.9% in the assay with 786-0 renal; 47.1% in the assay on COLO 205 colon; 35% in the assay with DU-145 prostate; 6.65% (active) in the assay on K-562 leukemia. Also, the growth is -31.7% (active) with MALME-3M melanoma; -61.6% (active) with MDA-MB-231 breast; 8.05% (active) with SF-268 CNS; -14.9% (active) with SF-295 CNS; -75.5% (active) with SF-539 CNS; -5.78% (active) in the assay with UACC-257 melanoma. In the assay on M14 melanoma, the growth is -33.7% (active).

Regarding `CCCCCCCCCCN=C(N)N=C(N)N`, the growth is 29.4% with NCI-H23 lung; 47.4% in the assay on NCI-H226 lung; 80.9% with NCI-H322M lung; 50.6% in the assay with HOP-62 NSCLC; 40.6% with NCI-H460 lung; 21.2% in the assay with HOP-92 NSCLC. The growth in the assay on NCI-H522 lung is 53%; in the assay with A549/ATCC NSCLC, 70.1%; in the assay with 786-0 renal, 26.2%; in the assay on COLO 205 colon, 32%; in the assay on DU-145 prostate, 79.1%; in the assay with K-562 leukemia it was 21.3%. Also, the growth was 30.4% in the assay on MALME-3M melanoma; 38.8% in the assay on MDA-MB-231 breast; 33.1% in the assay with SF-268 CNS; 42.8% with SF-295 CNS; 58.5% in the assay with SF-539 CNS; 48.5% with UACC-257 melanoma. Moreover, the growth in the assay with M14 melanoma was 48.2%.

As for `CN1CCN(CCCNc2nccc(-c3c(-c4ccc(F)c(O)c4)nc4sccn34)n2)S1(=O)=O`, the growth with NCI-H23 lung is 94.2%; in the assay with NCI-H226 lung, 105%; in the assay on NCI-H322M lung, 115%; in the assay on HOP-62 NSCLC it was 104%; with NCI-H460 lung, 101%; in the assay on HOP-92 NSCLC, 70.7%. Moreover, the growth is 74.4% in the assay on NCI-H522 lung; 103% with A549/ATCC NSCLC; 126% in the assay with 786-0 renal; 29.8% with COLO 205 colon; 97.7% in the assay with DU-145 prostate; 66% in the assay with K-562 leukemia. The growth was -10.4% (active) with MALME-3M melanoma; 70.8% with MDA-MB-231 breast; 104% with SF-268 CNS; 101% in the assay with SF-295 CNS; 113% with SF-539 CNS; 33.8% in the assay on UACC-257 melanoma. The growth with M14 melanoma is 20%.

Take `CCC(=O)c1ccc(O)c(OC)c1`: the growth with NCI-H23 lung was 96.1%; in the assay on NCI-H226 lung, 72.4%; with NCI-H322M lung, 106%; in the assay with HOP-62 NSCLC, 104%; with NCI-H460 lung, 104%; in the assay on HOP-92 NSCLC, 82.6%. Also, the growth was 88.2% with NCI-H522 lung; 86.5% in the assay with A549/ATCC NSCLC; 4.29% (active) in the assay with 786-0 renal; 120% in the assay with COLO 205 colon; 113% with DU-145 prostate; 104% in the assay with MALME-3M melanoma. The growth is 92% in the assay on MDA-MB-231 breast; 111% in the assay with RXF 393 renal; 104% in the assay with SF-268 CNS; 105% in the assay on SF-295 CNS; 111% in the assay on SF-539 CNS; 85.7% in the assay with UACC-257 melanoma. Also, the growth with M14 melanoma was 101%.

For the origin of these results see PubChem BioAssay (NCI).
